A short description of assay [1]: NCI Yeast Anticancer Drug Screen. Data for the rad50 strain (AID 155).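 Further: 0% = growth of vehicle-only cultures of the same strain.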 The following applies: S. cerevisiae rad50 strain growth inhibition; at 50.0 µM; active compounds read high. Put shortly:
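Compounds were tested on a yeast strain with an engineered DNA damage repair alteration; the reported value is growth inhibition normalised to vehicle treatment.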

Assay [2] in a line: NCI Yeast Anticancer Drug Screen. Data for the mec2-1 strain (AID 157). The following applies: S. cerevisiae mec2-1 strain, at 50.0 µM, active compounds read high. Put shortly:
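Yeast mec2-1 mutant treated with compound. Readout: growth inhibition vs vehicle controls.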

Assay [3] can be described thus: NCI Yeast Anticancer Drug Screen. Data for the sgs1 mgt1 strain (AID 161).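 Further: 0% = growth of cultures given vehicle only.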 The following applies: S. cerevisiae sgs1 mgt1 strain, at 50.0 µM, active compounds read high. Put shortly: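 Read-out: growth inhibition vs vehicle controls. Cells: mutant yeast strain deficient in DNA damage repair.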
A short description of assay [4]: NCI Yeast Anticancer Drug Screen. Data for the cln2 rad14 strain (AID 165).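 Further: 0% = growth equal to vehicle treated cultures.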 The following applies: S. cerevisiae cln2 rad14 strain, at 50.0 µM, active compounds read high. Put shortly:
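cln2 rad14 yeast strain; compound exposure; growth inhibition read vs vehicle controls.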

The nature of assay [5]: NCI Yeast Anticancer Drug Screen. Data for the bub3 strain (AID 167). The following applies: S. cerevisiae bub3 mutant strain, at 50.0 µM, active compounds read high. Put shortly: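 Growth of a checkpoint-deficient yeast mutant is measured after compound exposure. Values represent inhibition relative to vehicle.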
Assay [6] can be described thus: NCI Yeast Anticancer Drug Screen. Data for the mlh1 rad18 strain (AID 175). The following applies: S. cerevisiae mlh1 rad18 strain growth inhibition; at 50.0 µM; active compounds read high. Put shortly: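 Yeast w/ defined DNA-repair lesions; compound exposure; growth vs vehicle controls → % inhibition.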

About 79,000 compounds went through this panel and 15% of them were active in at least one assay; those are over-represented in the sample as a whole. Unmarked numbers belong to inactive results. Active and inactive are the calls of the source. No stated cut-off is given here; in the data, active means growth inhibition above about 70%; inactive means the rest.

For the molecule `CCOC(=O)n1cccc(C)c1=N`, the growth inhibition in assay [1] is -10.1%; in assay [2], 13.7%; in assay [3], 18.9%; in assay [4] it was -17.2%; in assay [5] it was -8.85%; in assay [6], 27.1%.

With `O=c1c(C(c2ccc(Cl)cc2)c2c(O)c3ccccc3n(-c3ccccc3)c2=O)c(O)c2ccccc2n1-c1ccccc1`, the growth inhibition is -12.9% in assay [1]; -0.65% in assay [2]; -9.95% in assay [3]; -12.4% in assay [4]; -0.8% in assay [5]; -3.4% in assay [6].

Consider `COC(=O)c1ccc(/C=C2\CCc3ccccc3C2=O)cc1`, for which the growth inhibition is -9.9% in assay [1]; -9.15% in assay [2]; -16.2% in assay [3]; 12.5% in assay [4]; 14.2% in assay [5]; 11.2% in assay [6].

Consider `CN(C)c1ccc(/C=N\N=C\c2ccco2)cc1`, for which the growth inhibition in assay [1] was 7.65%; in assay [2] it was -3.2%; in assay [3], 22.6%; in assay [4], -40.2%; in assay [5], -7.55%; in assay [6], 10.1%.

As for `Cc1ccc(C(=O)/C=C/c2ccco2)cc1`, the growth inhibition was 49% in assay [1]; 33.6% in assay [2]; 46% in assay [3]; 33.5% in assay [4]; 34.5% in assay [5]; 61.3% in assay [6].

`CC1=Nc2ccc(C)cc2N=C(C)C1`: the growth inhibition is 11.4% in assay [1]; 4.1% in assay [2]; 7.2% in assay [3]; -29.4% in assay [4]; 22.4% in assay [5]; -1.6% in assay [6].

On to `CCCCCCCCCCCCCCCC[N+](C)(C)CCN=[N+]=[N-]`, for which the growth inhibition in assay [1] was 99.4% (active); in assay [2], 99.7% (active); in assay [3] it was 99.7% (active); in assay [4], 99.2% (active); in assay [5], 99.5% (active); in assay [6] it was 99.5% (active).

For the molecule `O=C(N/N=C(\C1=Nc2ccc(Cl)cc2NC1O)C(O)/C=C/c1ccccc1)c1ccncc1` (stereo not given), the growth inhibition is 17.6% in assay [1]; 3.95% in assay [2]; -8.8% in assay [3]; -20.7% in assay [4]; -4% in assay [5]; 7.7% in assay [6].

Regarding `Cc1ccccc1NC(=O)CS`, the growth inhibition in assay [1] was 17.6%; in assay [2], 31.9%; in assay [3], 31.2%; in assay [4], -21%; in assay [5], 29.2%; in assay [6], 33.2%.

Consider `CC(=O)NC(CCc1ccccc1)C(=O)O` (stereo not given), for which the growth inhibition was 16.1% in assay [1]; 32.4% in assay [2]; 0.9% in assay [3]; 24.9% in assay [4]; 40.8% in assay [5]; 13.8% in assay [6].

Regarding `COc1ccc(C2=C(Cl)c3cc(OC)c(OC)cc3C2=O)cc1OC`, the growth inhibition in assay [1] is 0.75%; in assay [2] it was -7.1%; in assay [3], -7.05%; in assay [4], -18.9%; in assay [5], -9.85%; in assay [6], 2.4%.

For `C=CCOC(=O)CCC(CCC(=O)OCC=C)C(C)=O`, the growth inhibition in assay [1] is -25.4%; in assay [2] it was -19.4%; in assay [3], 0.55%; in assay [4], -9.6%; in assay [5], 4.1%; in assay [6], -11.5%.

For `CN(C)c1ccc(Cc2c[nH]c3ccccc3c2=O)cc1`, the growth inhibition was 8.4% in assay [1]; 12.8% in assay [2]; 18.8% in assay [3]; 12.2% in assay [4]; 25.1% in assay [5]; 9.65% in assay [6].

With `O=C(O)Cc1c(-c2ccccc2)nc(=S)[nH]c1-c1[nH]c(=S)nc(-c2ccccc2)c1CC(=O)O`, the growth inhibition in assay [1] was -15.6%; in assay [2] it was 10.1%; in assay [3], -17%; in assay [4], -12.3%; in assay [5] it was 2.15%; in assay [6], 2.25%.

As for `OC(CCl)CN1CCN(CC(O)CCl)CC1` (stereo not given), the growth inhibition is -3.05% in assay [1]; 12.3% in assay [2]; 2.55% in assay [3]; 13.5% in assay [4]; -9.55% in assay [5]; -24.8% in assay [6].

`Cc1ccccc1NC(=O)CSc1nnc(Cc2ccccc2)o1`: the growth inhibition in assay [1] is -15.3%; in assay [2], -20.6%; in assay [3], -36.8%; in assay [4], -13.5%; in assay [5], -33.8%; in assay [6], -35.5%.

In the case of `Cc1cccc2c(N=[N+]=[N-])cc(C(F)(F)F)nc12`, the growth inhibition is 5.35% in assay [1]; 6.7% in assay [2]; -0.6% in assay [3]; -43% in assay [4]; 12.7% in assay [5]; -1.4% in assay [6].

In the case of `CC(=O)Oc1cc(Oc2c(OC(C)=O)cc(Oc3c(OC(C)=O)cc(OC(C)=O)c(OC(C)=O)c3OC(C)=O)cc2OC(C)=O)cc(OC(C)=O)c1OC(C)=O`, the growth inhibition in assay [1] was 6.15%; in assay [2], 3.1%; in assay [3], 13.2%; in assay [4] it was 4.5%; in assay [5], 15.4%; in assay [6], 10.4%.

As for `CN1[C@@H]2C[C@@H](OC(=O)[C@H](CO)c3ccccc3)C[C@H]1[C@@H]1O[C@@H]12`, the growth inhibition in assay [1] was -1.3%; in assay [2], 2.4%; in assay [3] it was -33.7%; in assay [4], -20.4%; in assay [5], -10.3%; in assay [6], 5.6%.

Turning to `Cc1cc(Sc2ccc(Cl)cc2)nc(Sc2ccc(Cl)cc2)c1C#N`, the growth inhibition in assay [1] is 7.6%; in assay [2], -30.5%; in assay [3] it was -27.9%; in assay [4], -20.6%; in assay [5] it was -10.7%; in assay [6] it was -26.9%.

For the origin of these results see PubChem BioAssay (NCI).
